D2 antag = antagonists of human D2 dopamine receptor | 340,000 tested, 2% active | P14416 | HEK293 TREx D2 cells, calcium flux, dopamine EC80 | inhibition, % at 10 µM; in the data active means inhibition above about 30%; inactive means below that, where a call was filed; further: 0% is about no effect
Target sequence (P14416 whole entry, looked up): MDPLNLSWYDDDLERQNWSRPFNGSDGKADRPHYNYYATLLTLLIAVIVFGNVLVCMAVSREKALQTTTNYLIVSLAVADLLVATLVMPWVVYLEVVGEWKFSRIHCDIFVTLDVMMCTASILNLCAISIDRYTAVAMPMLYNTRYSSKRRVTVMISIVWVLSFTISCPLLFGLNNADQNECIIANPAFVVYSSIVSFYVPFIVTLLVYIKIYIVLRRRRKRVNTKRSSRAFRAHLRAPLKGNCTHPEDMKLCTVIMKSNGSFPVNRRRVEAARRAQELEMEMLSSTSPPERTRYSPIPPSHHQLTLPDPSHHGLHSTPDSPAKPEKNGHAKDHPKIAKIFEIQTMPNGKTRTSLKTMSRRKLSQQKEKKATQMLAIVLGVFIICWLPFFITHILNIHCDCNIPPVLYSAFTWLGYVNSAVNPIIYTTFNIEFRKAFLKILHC
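Read-out: kinetic calcium fluorescence (1 cycle/s) in inducible HEK293 T-REx D2 cells after an EC80 dopamine addition that followed 180 s compound preincubation. Loss of the dopamine response indicates antagonism.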
D2 ag-1 = activates the human D2 dopamine receptor; 360,000 tested, 0.084% active; activation, % (no concentration beside the values); P14416; DiscoveRx PathHunter D2 beta-arrestin, luminescence, 90 min; 100% = 57 uM dopamine signal; in the data active means activation above about 40%
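Agonist mode: compounds alone added to overnight-plated D2 PathHunter cells for 90 min at 37 C, with 57 uM final dopamine (EC100) defining full response. Beta-arrestin recruitment detected by chemiluminescent reagent, read after 1 h at ambient temperature.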
D2 PAM-1 = positive allosteric modulators of human D2 dopamine receptor; P14416; HEK293 T-REx D2, calcium flux, EC20 dopamine potentiation; potentiation, % at 10 µM; 340,000 tested, 0.34% active; AID 485347;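 active means potentiation over 3 SD above the plate norm, cut at about 30% in these data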; further: 0% is about no effect
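Using a no-wash calcium dye in inducible, force-coupled HEK293 Trex cells expressing D2, we tracked fluorescence each second for 180 s after compound, then for 180 s after EC20 dopamine to detect augmented signalling.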
D2 PAM-2 = human D2 receptor positive allosteric modulation. P14416. DiscoveRx D2 beta-arrestin cells, luminescence, 90 min; 100% = 57 uM dopamine signal. potentiation, % (test concentration not listed). 360,000 tested, 0.23% active. AID 624464; in the data active means potentiation above about 50%
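PathHunter D2 cells, attached overnight at 37 deg C, received compound in DMSO plus dopamine at EC20 (50 nM final) for 90 min at 37 deg C. Beta-arrestin recruitment was read as luminescence after 1 h with detection reagent at ambient temperature.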
D2 ag-2 = activates the human D2 dopamine receptor; P14416; HEK293 T-REx D2 cells, calcium flux agonist mode; activation, % at 2 µM; 340,000 tested, 0.53% active; AID 485358;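 active means activation over 3 SD above normal in the single-dose calcium agonist read, cut at about 30% in these data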; further: 0% is about no effect
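Tetracycline-induced HEK293 Trex cells with D2 receptor force-coupled to calcium signaling, plated overnight at 30 C and loaded with no-wash calcium dye. Calcium flux read kinetically for 180 s after compound addition; responses flag agonists.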
Numbers without * were called inactive. Shown are actives, neighbours in structure and some others; about 2.4% of the full set was active somewhere.

For Cc1nn(Cc2ccccc2Cl)c2sc(C(=O)Nc3nccs3)cc12 the results were D2 antag 38*, D2 ag-1 3, D2 PAM-1 -9, D2 PAM-2 8 and D2 ag-2 -2.
For CC(N=C1NS(=O)(=O)c2ccccc21)C(=O)NCCCc1ccccc1 (stereo unspecified) the results were D2 ag-1 3 and D2 PAM-2 -37.
Cc1ccc(Cl)cc1NC(=O)CCCn1c(=O)c2cccn2c2ccccc21 was read as D2 PAM-1 -6 and D2 ag-2 0.
For COc1ccc(O)c(CN2CCN(CCCc3ccccc3)C(CCO)C2)c1 (stereo unspecified) the results were D2 antag 75*, D2 ag-1 -1, D2 PAM-1 -20, D2 PAM-2 -2 and D2 ag-2 -3.
`O=C(Cn1ncc2c3ccccc3n(Cc3cccc(Cl)c3)c2c1=O)NC1CCCCCC1` gave D2 PAM-1 5 and D2 ag-2 1.
For O=C(/C=C/c1ccccc1)N/C(=C/c1ccccc1)C(=O)NCCCO the results were D2 antag 17, D2 ag-1 0, D2 PAM-1 -3, D2 PAM-2 2 and D2 ag-2 2.
`Cc1cc(NC(=O)CSc2nc(C(C)C)nc3sc(C)c(C)c23)no1` gave D2 antag 35*, D2 ag-1 7, D2 PAM-1 6, D2 PAM-2 3 and D2 ag-2 0.
For COc1ccc(C(C)=O)cc1Cn1c(C)c(C(=O)NCCC#N)sc1=O the results were D2 ag-1 5 and D2 PAM-2 -2.
CC(C)[C@H](Nc1ccc(S(=O)(=O)N2CCOCC2)cc1[N+](=O)[O-])C(=O)OCC(N)=O was read as D2 antag 0, D2 ag-1 1, D2 PAM-1 -1, D2 PAM-2 -1 and D2 ag-2 0.
For Cc1cc(N2CC(=O)N(CCc3ccccc3)C(=O)C2)n2ncnc2n1 the results were D2 antag 32*, D2 ag-1 0, D2 PAM-1 -7, D2 PAM-2 -3 and D2 ag-2 0.
Screening CCOC(=O)N1CCN(C(=O)c2[nH]c(C(F)(F)F)nc2-c2ccccc2)CC1 returned D2 ag-1 -3 and D2 PAM-2 -4.
`CCCCCCc1cc2cc(S(=O)(=O)c3ccc(Cl)cc3)c(=O)oc2cc1O` gave D2 ag-1 2, D2 PAM-1 -6 and D2 PAM-2 3.
For C=CCNc1nc(NCCN2CCOCC2)nc(N2CCOCC2)n1 the results were D2 antag 0, D2 ag-1 0, D2 PAM-1 14, D2 PAM-2 -16 and D2 ag-2 0.
N#CC(C#N)=C1C=C2C=C(N3CCCCC3)CCC2CC1 (stereo unspecified) was read as D2 antag 87*, D2 ag-1 inconclusive, D2 PAM-1 -18, D2 PAM-2 22 and D2 ag-2 132*.
COCCNC(=O)CN(c1cc(Cl)ccc1OC)S(=O)(=O)c1ccc(C)c([N+](=O)[O-])c1 was read as D2 antag 59*, D2 ag-1 -4, D2 PAM-1 -4, D2 PAM-2 -6 and D2 ag-2 0.
`CC(C)S(=O)(=O)N1CCCC(c2cc(C(=O)Nc3ccc(F)c(Cl)c3)no2)C1` (stereo unspecified) gave D2 ag-1 0 and D2 PAM-2 -4.
COc1ccc(OC)c(NC(=O)C(CCSC)NS(=O)(=O)c2cccs2)c1 (stereo unspecified) was read as D2 antag 32*, D2 ag-1 1, D2 PAM-1 -2, D2 PAM-2 -5 and D2 ag-2 0.
N#CN=C(c1ccccc1)c1ccccc1 was read as D2 antag 7, D2 ag-1 0, D2 PAM-1 1, D2 PAM-2 -4 and D2 ag-2 1.
For CC1=C(C(=O)OCc2ccc3c(c2)OCO3)C(c2ccccc2)NC(=O)N1 (stereo unspecified) the results were D2 antag 45*, D2 ag-1 inconclusive, D2 PAM-1 6, D2 PAM-2 53* and D2 ag-2 1.
Cc1cc(=O)n2[nH]c(C)c(-c3ccc(Cl)cc3)c2n1 was read as D2 antag 46*, D2 ag-1 -1, D2 PAM-1 -26, D2 PAM-2 -24 and D2 ag-2 -2.
`CCS(=O)(=O)Nc1cccc(C2=NN(S(=O)(=O)c3ccc(F)cc3)C(c3cccs3)C2)c1` (stereo unspecified) gave D2 antag 4, D2 ag-1 -2, D2 PAM-1 -1, D2 PAM-2 -6 and D2 ag-2 4.
